bovine MsrA act: activates bovine MsrA enzyme | purified bovine MsrA, absorbance read-out | activation, % at 10.6 µM | 360,000 compounds, 0.3% hits; in the data active = activation above about 7.5%
PKA-R2B act: activates the human PKA-R2B holoenzyme complex; PKA-R2B holoenzyme dissociation, Cy5-IP20 fluorescence polarization; R2B truncated from residue 108, S112A mutant; 0% DMSO only, 100% 113 µM cGMP; P22694+P31323; 340,000 compounds, 0.079% hits; activation, % at 11.4 µM; AID 504700;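 active = activation above a cutoff set at the mean over all compounds plus 3 SD, cut at about 18% in these data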;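 note: higher means more holoenzyme dissociation and a rise in polarization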
Target sequence (P31323 whole entry, looked up, other chains not shown, the tested form may be a part): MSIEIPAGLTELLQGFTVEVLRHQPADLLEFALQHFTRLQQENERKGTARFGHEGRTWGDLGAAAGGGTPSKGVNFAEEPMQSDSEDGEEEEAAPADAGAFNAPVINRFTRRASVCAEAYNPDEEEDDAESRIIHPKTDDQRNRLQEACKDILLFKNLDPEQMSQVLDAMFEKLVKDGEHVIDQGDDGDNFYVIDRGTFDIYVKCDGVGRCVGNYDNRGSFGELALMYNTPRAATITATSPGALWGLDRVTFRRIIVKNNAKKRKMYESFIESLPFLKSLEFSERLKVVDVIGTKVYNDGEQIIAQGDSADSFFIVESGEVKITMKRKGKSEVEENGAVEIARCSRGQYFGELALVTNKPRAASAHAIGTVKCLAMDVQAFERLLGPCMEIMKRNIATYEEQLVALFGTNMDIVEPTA
MsrA inh: inhibits bovine methionine sulfoxide reductase A | purified bovine MsrA, absorbance read-out | inhibition, % at 15.5 µM | 360,000 compounds, 0.75% hits | AID 651718; in the data active = inhibition above about 4.5%
PKA-R1A activ: activators of PKA-R1A complex | 340,000 compounds, 0.083% hits | PKA-R1A dissociation, Cy5-IP20 fluorescence polarization; scaled: DMSO 0%, 113 µM cGMP 100% | activation, % at 11.4 µM;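 active = percent activation above the mean of all tested compounds plus 3 SD, cut at about 19% in these data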;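 note: higher means more PKAc released from R1A so a rise in polarization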
R2B FP artifact: FP assay interference, PKA-R2B counter-screen | activation, % at 11.4 µM | AID 504796 | shares compounds with PKA-R2B act | 270 compounds, 6% hits | FP artifact counterscreen, fluorescence polarization; in the data active = activation above about 20%;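 note: Cy5 labelled IP20 peptide probe with compound but no PKA protein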
PKA-R2B confirm: confirmation of human PKA-R2B complex activators | shares compounds with PKA-R2B act | fluorescence polarization, activation | activation, % at 11.4 µM | 270 compounds, 9% hits; in the data active = activation above about 19%
Target sequence (P31323 whole entry, looked up): as the sequence (P31323 whole entry, looked up, other chains not shown, the tested form may be a part) above
R1A FP artifact: counter-screen for PKA-R1A activators: fluorescence polarization artifacts; Cy5-IP20 peptide alone, fluorescence polarization artifact counterscreen; 280 compounds, 7% hits; shares compounds with PKA-R1A activ; activation, % at 11.4 µM;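 active = mean activation over triplicate runs exceeds the adjusted cutoff derived for the parent primary screen, cut at about 19% in these data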;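 note: no PKA protein present so any polarization rise reflects compound interference; higher means stronger polarization artifact and likely false positive in parent screen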
PKA-R1A confirm: confirmation of PKA-R1A complex activators; shares compounds with PKA-R1A activ; 280 compounds, 9% hits; Cy5-IP20 fluorescence polarization, PKA-R1A holoenzyme dissociation; AID 504800; activation, % at 11.4 µM;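 active = mean activation over replicate wells exceeds the adjusted hit threshold taken from the earlier primary screen, cut at about 20% in these data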
MsrA activ conf: bovine methionine sulfoxide reductase A activation confirmed; shares compounds with bovine MsrA act; purified bovine MsrA, absorbance read-out; activation, % at 10.6 µM; 1,000 compounds, 12% hits; AID 602270; in the data active = activation above about 4%;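 note: enzyme coupled to thioredoxin and thioredoxin reductase with NADPH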
Hits are given with their value; . = inactive; / = no result shown; ! = a repeat was not active. Shown are actives, neighbours in structure and some others; about 1.1% of the full set was active somewhere.

SMILES	bovine MsrA act	PKA-R2B act	MsrA inh	PKA-R1A activ	others
C=CCn1c(O)c(C(CC)=NCc2ccco2)c(=O)[nH]c1=O	.	.	.	.
COc1ccc(Cn2c(O)c(/C=N/NC(=O)c3ccccc3)c(=O)[nH]c2=O)cc1	.	.	4.5	.
N#CCCn1cc(C=C2C(=O)NC(=O)NC2=O)c(-c2ccccc2)n1	.	19.1	.	.	R2B FP artifact=.;PKA-R2B confirm=.
Cc1c(C=O)c2ccccc2n1Cc1ccccc1F	.	.	.	.
C/C1=C\[C@@H](C)C/C=C/[C@H]2[C@@H]3O[C@]3(C)[C@@H](C)[C@H]3[C@H](Cc4c[nH]c5ccccc45)NC(=O)[C@]32C(=O)/C=C/C(=O)[C@@H]1O	8.1	.	/	.
O=C(NC1CCCCC1)N1Cc2ccc(Br)cc2-n2nncc2C1	/	/	.	/
C=CCCC1(C(C)C)C(=O)NC(=S)NC1=O	.	.	.	.
Cc1cc(O)c2c(c1)C(=O)C13C(=C2O)C(=O)[C@H]2[C@@H](O)[C@@H]1[C@H]1[C@H](O)[C@@H]3C(=O)C3=C(O)c4c(O)cc(C)cc4C(=O)C312 (stereo partly drawn)	.	36.7	/	.
ClCCN(CCCl)c1ccc(C2=NCCc3ccccc32)cc1	.	.	.	.
Cc1ccc(OC(=O)N(C)C[C@H]2OCc3cnnn3CCCC(=O)N([C@H](C)CO)C[C@H]2C)cc1	/	/	.	/
CCn1cc(CN2CCCC(C(=O)c3cccc(OC)c3)C2)c(C)n1 (stereo not drawn)	.	.	.	.
CCOP(=O)(C(NC(=O)c1ccccc1Cl)=C(Cl)Cl)c1ccccc1 (stereo not drawn)	.	.	.	.
c1ccc2c(c1)-c1cccc3cccc-2c13	.	.	.	.
O=P(N[C@@H](c1ccccc1)[C@@H]1C[C@H]1CO)(c1ccccc1)c1ccccc1	.	.	.	.
ClCCN(CCCl)c1ccc(C=Cc2ccncn2)cc1	.	/	.	/
CN1C2(C)c3ccccc3C1(c1ccccc1)c1ccccc12	/	/	.	/
O=C(O)c1cccc2c1NC(C(=O)O)C1CC(Sc3ccccc3[N+](=O)[O-])C(Cl)C21 (stereo not drawn)	.	21.5	.	.	R2B FP artifact=24.0;PKA-R2B confirm=.
CCOC(=O)c1c(C=O)c2ccccc2n1Cc1ccccc1F	.	.	4.6	.
O=C(N/N=C/c1c(O)n(Cc2ccccc2)c(=O)[nH]c1=O)c1ccccc1O	.	.	4.6	.
O=C(NCCN1CCC2(CC1)C(=O)NCN2c1ccccc1)C(c1ccccc1)c1ccccc1	/	/	.	/
C#CCN(C)C(C)Cc1ccccc1 (stereo not drawn)	.	18.8	.	.	R2B FP artifact=.;PKA-R2B confirm=.
O=C1NC(=S)NC(=O)C1=Cc1cccn1-c1ccc(O)cc1	.	.	.	21.2	R1A FP artifact=.;PKA-R1A confirm=.
Cc1ccc(-n2c(O)c(C=NCCN3CCOCC3)c(=O)[nH]c2=O)cc1	.	.	.	.
COc1cc2c(c(OC)c1OC)-c1ccc(C(=O)O)cc1[C@@H](NC(C)=O)CC2	19.4	.	.	.	MsrA activ conf=.
CCCn1cc(CN2CCCC(C(=O)c3cccc(OC)c3)C2)c(C)n1 (stereo not drawn)	.	21.1	.	.	R2B FP artifact=.;PKA-R2B confirm=.
SMILES	bovine MsrA act	PKA-R2B act	MsrA inh	PKA-R1A activ	others
CC(C)C(CN1CCC(C)(c2cccc(O)c2)[C@@H](C)C1)NC(=O)C1Cc2ccc(O)cc2CN1 (stereo partly drawn)	/	/	.	/
COC(=O)C1=C(c2ccc(OC(F)(F)F)cc2)C[C@@H]2CC[C@H]1N2C(=O)NCCOc1ccc(OC)cc1	.	.	10.0	.
C=C(COC(C)=O)CC1CC(O)[C@]2(C)OC3CC4OC5C[C@]6(C)O[C@]7(C)CCC8OC9C[C@]%10(C)OC%11C(C)=CC(=O)OC%11CC%10OC9C[C@@H](C)C8OC7CC6O[C@]5(C)C/C=C\C4OC3CC2O1 (stereo partly drawn)	9.7	.	/	.
CCn1nc(-c2cccs2)nc2c(=O)n(C)c(=O)nc1-2	58.8	.	/	.
Cc1ccc(-n2c(O)c(C=NCCN3CCNCC3)c(=O)[nH]c2=S)cc1	.	.	4.6	.
CC1=CC2/C=C(\C)CCC(O)C(O)/C=C/C(=O)C23C(=O)NC(CC(C)C)C3C1C (stereo not drawn)	.	.	/	.
CCc1cc(OC)c(CCN)cc1OC	/	/	.	/
CC(=O)C1C2c3ccccc3OC1(C)N=c1s/c(=C/c3cnn(C)c3)c(=O)n12 (stereo not drawn)	.	.	8.1	.
O=c1[nH]c(=S)n(Cc2ccc(F)cc2)c(O)c1/C=N/N1CCCCC1	.	.	.	.
COc1cc2c(c(OC)c1O)-c1ccc(OC)c(=O)cc1C(NC(=O)C(F)(F)F)CC2 (stereo not drawn)	.	.	.	.
OC(CN1CCOCC1)c1csc2ccccc12 (stereo not drawn)	.	.	.	.
CCOP(=O)(OCC)C(NC(=O)c1ccccc1Cl)=C(Cl)Cl	.	18.5	.	.	R2B FP artifact=.;PKA-R2B confirm=.
CCOc1cc(C=O)ccc1O	.	.	4.6	.
N#Cc1ccc(NC(=S)N2Cc3ccc(Br)cc3-n3nncc3C2)cc1	/	/	.	/
Cc1ccc(/C=C2/C(=O)NC(=O)N(CCc3ccc(F)cc3)C2=O)o1	.	24.2	.	.	R2B FP artifact=.;PKA-R2B confirm=.
CC(=O)/C=C/c1ccccc1	.	.	.	.
Oc1ccc2c3c1O[C@H]1[C@@H](O)CC[C@@]4(O)[C@@H](C2)N(CC2CCC2)CC[C@]314	.	18.7!	.	.	R2B FP artifact=.;PKA-R2B confirm=.
O=[N+]([O-])c1ccc(NCCCN2CCOCC2)nc1	.	.	4.6	.
c1ccc2c(c1)[IH]c1ccccc1-2	.	.	84.9	.
CCOP(=O)(OCC)OCC	.	.	.	.
CCN(CC)c1ccc(/C=C2/C(=O)NC(=O)N(Cc3ccco3)C2=O)cc1	.	.	4.6	.
O=C(CCN1CCOCC1)NCC(=O)Nc1ccc(Br)cc1C(=O)c1ccccc1	7.8	.	.	.	MsrA activ conf=.
COc1ccc2c3c([nH]c2c1)C(C)=NCC3	10.8	.	.	.

Bioassay records (PubChem)
